PME-1 primary = PME-1 inhibitors via competitive probe labeling, primary screen, biochemical, fluorescence polarization, FP-Rh probe, HTS. Protein phosphatase methylesterase 1 (Homo sapiens), Q9Y570. recombinant PME-1. inhibition, % at 5.9 µM. 320,000 tested, 0.53% active. AID 2130, 2009;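 active = inhibition above the campaign mean of all compounds plus 3 SD, cut at about 26% in these data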;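 note: competitive labeling of PME-1 active site by serine hydrolase directed probe; 0% = PME-1 with DMSO and 100% = wells lacking PME-1 enzyme; inhibitors block probe labeling so polarization falls and inhibition rises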
LYPLA1 counter = LYPLA1 inhibitors, primary screen, counter-screen for PME1 inhibitor project, biochemical, fluorescence polarization, FP-Rh probe ABPP; Acyl-protein thioesterase 1 (Homo sapiens), O75608; recombinant LYPLA1; inhibition, % at 5.9 µM; 320,000 tested, 0.16% active; AID 2174, 2009;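 active = inhibition above the mean of all tested compounds plus 3 SD, set per campaign, cut at about 14% in these data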;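 note: inhibitors block serine hydrolase probe labeling of LYPLA1 so polarization falls; 0% = enzyme with DMSO and 100% = wells lacking LYPLA1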
Target sequence (O75608 whole entry, looked up): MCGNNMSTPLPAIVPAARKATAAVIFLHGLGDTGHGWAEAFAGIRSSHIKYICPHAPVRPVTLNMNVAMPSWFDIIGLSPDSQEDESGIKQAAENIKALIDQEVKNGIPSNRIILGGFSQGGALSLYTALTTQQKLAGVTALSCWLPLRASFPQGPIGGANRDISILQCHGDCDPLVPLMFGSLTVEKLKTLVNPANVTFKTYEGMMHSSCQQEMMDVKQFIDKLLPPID
PREPL inhibitor = PREPL enzyme inhibitors, primary screen, biochemical, fluorescence polarization; recombinant PREPL, fluorescence polarization activity-based probe; inhibition, % at 5.96 µM; 320,000 tested, 0.68% active;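 note: 0% = enzyme with DMSO and 100% = wells lacking enzyme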
LYPLA2 inh = LYPLA2 inhibitors, primary screen, counter-screen for PME1 inhibitor project, biochemical, fluorescence polarization, FP-Rh probe ABPP | Acyl-protein thioesterase 2 (Homo sapiens), O95372 | recombinant LYPLA2 | inhibition, % at 5.9 µM | 320,000 tested, 0.38% active;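 active = inhibition above the screen-wide mean plus 3 SD, limit set per campaign, cut at about 26% in these data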;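 note: 0% = LYPLA2 with DMSO and 100% = wells lacking LYPLA2 enzyme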
Target sequence (O95372 whole entry, looked up): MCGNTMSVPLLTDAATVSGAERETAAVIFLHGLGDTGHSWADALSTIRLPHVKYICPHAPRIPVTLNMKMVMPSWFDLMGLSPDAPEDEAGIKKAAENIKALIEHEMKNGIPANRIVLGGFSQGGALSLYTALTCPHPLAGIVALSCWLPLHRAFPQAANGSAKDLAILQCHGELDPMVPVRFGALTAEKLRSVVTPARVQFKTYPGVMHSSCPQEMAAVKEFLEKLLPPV
Fam108B counter = mouse Fam108B serine hydrolase inhibitors, primary screen, counter-screen for RBBP9 inhibitor project, biochemical, fluorescence polarization | recombinant Fam108B, FP-Rh probe fluorescence polarization | inhibition, % at 9.51 µM | 300,000 tested, 0.33% active | AID 1947, 2009;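 active = inhibition above the screen mean inhibition plus 3 SD, computed separately per campaign, cut at about 18% in these data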;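 note: inhibitors lower polarization as less probe binds the enzyme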
PREPL inh cf = human PREPL enzyme inhibitors, confirmation, biochemical, fluorescence polarization. inhibition, % at 5.96 µM. recombinant PREPL, fluorescence polarization activity probe. AID 2803, 2010. shares compounds with PREPL inhibitor. 2,000 tested, 67% active;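 note: 0% = protein with DMSO and 100% = wells lacking protein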
An asterisk follows results filed as active; . = no result given. Hits are enriched below; roughly 1.3% of the tested compounds scored in any of these assays. Cut-off read from the data, not from the text of the source, unless noted: active = inhibition above about 43%; inactive = the rest.

SMILES	PME-1 primary	LYPLA1 counter	PREPL inhibitor	LYPLA2 inh	Fam108B counter	PREPL inh cf
NC(=S)NNc1cccc2cccnc12	11	2	62*	1	7	27
CC(C)=C1SC(N2CCN(c3ccc(Cl)cc3)CC2)=NC1=O	3	0	50*	-4	2	48*
CC(=O)NC1=C(Nc2ccc(N(C)C)cc2)C(=O)c2ccccc2C1=O	-1	-2	49*	-2	2	39
O=C(COc1cccc(Cl)c1)Nc1ccc(N2CCOCC2)cc1	0	4	46*	2	1	47*
CCN1C(=O)/C(=C2/Sc3ccccc3N2CC)S/C1=N\c1ncn[nH]1	34*	10	48*	3	14	33
CC(C)=C1SC(N2CCN(c3ccc(C)cc3)CC2)=NC1=O	-1	0	50*	6	1	45*
C/C(=N\Nc1nc2ccccc2[nH]1)c1cc2ccccc2o1	15	3	76*	2	14	72*
O=C(NCc1ccco1)c1ccc2c(c1)C(=O)N(Cc1ccccc1)C2=O	7	0	18	4	6	.
Cc1ccc2sc(N(CCCN(C)C)C(=O)c3ccc(S(=O)(=O)N(C)C4CCCCC4)cc3)nc2c1C	7	3	52*	1	3	47*
COc1cc(NCCCCCCCN)c2ncccc2c1	-3	0	55*	1	-3	31
Cc1ccc(Nc2nc(N/N=C/c3c[nH]c4ccccc34)nc(N3CCOCC3)n2)cc1	22	-5	44*	0	17	60*
Cc1ccc(C)c(NC(=O)C(OC(=O)c2cnc(C)cn2)c2ccccc2)c1 (centres undefined)	-2	3	-5	0	-2	.
O=[N+]([O-])c1cccc(/C=C/c2nc[nH]c2[N+](=O)[O-])c1	1	10	45*	12	6	40
CN1CC(=O)N(CC(=O)Nc2cccc3ccccc23)C1=O	.	.	2	.	.	.
O=C(Cn1cc2c(n1)CCCCC2)Nc1ccccc1Br	4	-2	6	-8	-2	.
Cc1ccc(/C(O)=C2/C(=O)C(=O)N(c3ccccn3)C2c2cccc([N+](=O)[O-])c2)cc1 (centres undefined)	9	5	-6	3	-3	.
CC(=O)Nc1ccc(NC(=O)CCC(=O)OCC(=O)c2cccc([N+](=O)[O-])c2)cc1	0	-3	-5	-4	4	.
COc1ccc2c(c1)[nH]c1c(N3CCN(Cc4ccc5c(c4)OCO5)CC3)ncnc12	26*	-6	67*	2	10	64*
C[C@H](CO)N1C[C@H](C)[C@@H](CN(C)S(=O)(=O)c2ccc(F)cc2)Oc2ccc(NC(=O)Nc3ccc4c(c3)OCO4)cc2C1=O	.	.	45*	.	.	48*
CC(=O)Nc1ccc(NC(=O)C(C)Oc2ccccc2C(=O)NCc2ccccc2)cc1 (centres undefined)	3	-1	-6	5	.	.
CN(CC(=O)Nc1ccc(Cl)cc1)C(=O)c1cccc(S(=O)(=O)N2CCN(Cc3ccccc3)CC2)c1	-5	-4	55*	-6	-1	68*
COc1ccc(C)cc1Nc1n[n+](-c2ccccc2)c(-c2c(Cl)cccc2Cl)s1	9	1	11	-6	5	.
CN1CCN(Cc2cccc(Oc3ccccc3)c2)CC1	0	-2	2	-1	3	.
O=C(O)COn1c(-c2ccccc2)nc2ccc(Cl)cc21	-1	1	7	3	2	.
COC(=O)c1ccccc1OCCOCCOc1cccc2ccc(C)nc12	-1	-2	49*	4	1	2
SMILES	PME-1 primary	LYPLA1 counter	PREPL inhibitor	LYPLA2 inh	Fam108B counter	PREPL inh cf
NS(=O)(=O)c1cccc(NC(=O)COC(=O)Cn2cc(C(F)(F)F)ccc2=O)c1	0	-1	-3	1	.	.
CCCCC(CC)C(=O)O (centres undefined)	.	.	12	.	.	.
Cc1nc2ccc(NC(=O)CCC3CCCC3)cc2s1	0	0	-7	-3	2	.
O=c1[nH]c2cccc(F)c2n2cccc12	4	-2	2	-4	0	.
CC(C)=C1SC(N2CCOCC2)=NC1=O	-4	-4	-9	0	-2	.
Cc1nc2nc(SCC(=O)NCCCN3CCCCCC3)nn2c(C)c1Cc1ccccc1	-2	-1	43*	4	-2	37
Cc1cc(Br)c(NC(=O)COC(=O)C2CCCCC2)c(Br)c1	.	.	14	.	.	.
Cc1ccc(C)c(N2CCN(C(=S)Nc3ccc4nc(N5CCOCC5)cc(C)c4c3)CC2)c1	6	-6	54*	5	7	39
Cc1cc(C)cc(C(=O)NCCCN2CCOCC2)c1	-1	-1	-5	-5	-1	.
CCCCc1ncc(CN2CCC(n3nccc3NC(=O)c3ccccc3OC)CC2)[nH]1	0	1	9	5	2	.
CN(C)c1ccc(C(CNC(=O)c2ccccc2Br)c2c[nH]c3ccccc23)cc1 (centres undefined)	3	0	56*	1	0	31
CC1(C)Cc2c(cnn2-c2cccc(F)c2)C(NC(=O)CSc2ccncc2)C1 (centres undefined)	3	2	-7	2	0	.
CCOc1ccc(/C=N/Nc2ccc(Cl)nn2)c(O)c1	1	-6	-12	0	-1	.
CCC1(c2ccccc2)NC(=O)N(CC(=O)N2CC(=O)Nc3ccccc32)C1=O (centres undefined)	2	-3	-20	-3	.	.
COc1ccc2c(CC(=O)Nc3ccc(N4CCOCC4)cc3)coc2c1	1	2	54*	0	5	60*
Nc1ccc(N2CCN(C(=O)c3ccco3)CC2)cc1	-1	2	63*	8	3	44*
Cc1ccccc1Cc1c(C)nc2nc(SCC(=O)NCCCN3CCCCC3)nn2c1C	-3	0	1	1	1	.
Cc1ccc2c(cnn2C(=O)CCC(=O)NC2CCCCC2)c1	2	1	3	2	1	.
